NS1 inh = inhibitors of influenza NS1 protein function | actives 0.4% (n = 270,000) | Potency, µM (series often up to 46.1 µM); calls by dose curve; note: actives are rising curves; nearly all actives have a fitted effect of over 50% in size
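Growth recovery, yeast-based: influenza A NS1 expressed in S. cerevisiae causes slow growth, and suppressors are detected by OD600. The parent strain without NS1 is used as positive control.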
Pf growth 96h = inhibits malaria parasite growth, 96 h; actives 6.9% (n = 320,000); P. falciparum luciferase reporter growth, 96 h; Potency, µM (top dose mostly 28.7 µM), actives largely listed as inhibitors
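Compounds incubated with erythrocytes infected by luciferase-expressing P. falciparum (2% hematocrit, 0.05% parasitemia final) for 96 hours, 37 C in 5% CO2. Growth inhibition scored as decreased luciferase luminescence.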
Pf growth 48h = inhibits P. falciparum growth in the first generation, 48 h; P. falciparum luciferase growth in erythrocytes, 48 h; Potency, µM (highest dose often 28.7 µM), hits mostly inhibitors; actives 5.9% (n = 310,000)
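Erythrocytes infected with P. falciparum carrying an integrated firefly luciferase reporter (2% hematocrit, 0.1% parasitemia final) were exposed to compounds in RPMI 1640 with 0.5% Albumax at 37 C, 5% CO2. Growth inhibition was scored as reduced luminescence.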
Cycloheximide cs = counter-screen hit for Shiga toxin inhibitors, cycloheximide; cell reporter, cycloheximide protein synthesis inhibition counterscreen; max response, %; actives 12% (n = 300,000); in the data active = max response mostly above about 13%, no sharp cut-off; inactive = mostly below about 14%; note: read at 38.3 µM for the half of the compounds with a filed dose
Shiga toxin inh = inhibitors of Shiga toxin in Vero cells. Vero cells, Shiga toxin protein synthesis inhibition reporter. inhibition, % at 38.7 µM. actives 9.2% (n = 290,000). AID 2315; in the data active = inhibition mostly above about 28%, no sharp cut-off; inactive = mostly below about 43%
Sm TGR inh = inhibitors of Schistosoma mansoni thioredoxin glutathione reductase | Potency, µM (titrated, usually from 114 µM), actives largely listed as inhibitors | AID 485364 | actives 3% (n = 360,000) | purified TGR, DTNB reduction, TNB absorbance 405 nm; note: nearly all actives have a fitted effect of over 60% in size
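Kinetic colorimetric format: TGR-catalysed, NADPH-driven DTNB reduction monitored via TNB absorbance. Enzyme dispensed at 20 nM; compound exposure 15 min at room temperature before reaction start.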
Each line names hits and unclear results; the compound was inactive in the other large screens; ! = a repeat was not active. Compounds with a hit are over-represented: about 21% of the library has one in this group of screens. Unless noted, calls come from the whole dose curve; as a rule, active = well fitted curve in the direction sought with a large enough effect; inconclusive = small, poorly fitted or top-dose-only effect, or another doubt; inactive = no such curve, though single readings can be large; an effect the other way counts as inactive or inconclusive.

CC1CCC(NC(=O)c2cnccn2)CC1 (centres undefined)	Pf growth 96h inconclusive
CN(C)c1ccc(NC(=S)NC(=O)/C=C/c2ccc(Cl)cc2)cc1	Cycloheximide cs 53, Shiga toxin inh 105
O=C(/C=C/c1ccc(F)cc1)c1cc(Br)ccc1O	Cycloheximide cs 15.0, Shiga toxin inh 77.4
O=C1CN(S(=O)(=O)c2ccc(F)cc2)c2ccccc2N1	none
O=S1(=O)c2ccccc2N=NN1Cc1ccc(Cl)cc1	Sm TGR inh 2.5µM (no result: Pf growth 96h)
Cc1c(/C=C/C(=O)c2ccc(C(C)C)cc2)cnn1C	Cycloheximide cs 40, Shiga toxin inh 133 (no result: Sm TGR inh)
Cc1cc(NC(=O)/C=C/c2ccccc2Cl)n(-c2nc3ccccc3[nH]2)n1	Pf growth 96h inconclusive, Pf growth 48h inconclusive, Cycloheximide cs 14
COc1ccc(-c2sc3ccc(N4CCOCC4)cc3c2-c2ccc(OC)c(F)c2)cc1	Pf growth 96h 6.57µM, Pf growth 48h 14.7µM
CCS(=O)(=O)N1Cc2ccccc2CC1C(=O)OCC(=O)N(C(C)C)C(C)C (centres undefined)	Pf growth 96h 9.3µM, Pf growth 48h inconclusive (no result: NS1 inh)
CC(C)(C)NNC(=S)Nc1cccc(C(F)(F)F)c1	Pf growth 96h inconclusive
Cn1nnnc1SCC1=C(C(=O)O)N2C(=O)C(NC(=O)C3CC3c3ccccc3)C2SC1 (centres undefined)	Sm TGR inh 2.5µM (no result: NS1 inh)
Cc1cc(C(=O)C(=O)O)c(C)n1-c1ccc(Cl)cc1	none
O=C(OCc1ccccc1)N1CCc2ccccc21	Pf growth 96h inconclusive, Cycloheximide cs 43, Shiga toxin inh 82
Cc1ccccc1N1C(=O)CC(Sc2nnc(-c3ccccc3)o2)C1=O (centres undefined)	Cycloheximide cs 19, Sm TGR inh 2.8µM
Cc1ccc2nc(N(CCCN(C)C)C(=O)c3ccc(S(=O)(=O)N4CCCCCC4)cc3)sc2c1	Pf growth 96h inconclusive, Pf growth 48h 13µM
Cc1ccc(C)c(-n2cc(CNCCc3cnccn3)c(-c3ccccc3)n2)c1	Pf growth 96h inconclusive, Pf growth 48h 7.4µM
O=c1cc(-c2ccccc2Cl)oc2c([N+](=O)[O-])c(O)cc(O)c12	none
Cc1ccc(C)c(NC(=O)C(Sc2nc3ccccc3c(=O)n2CC(C)C)c2ccccc2)c1 (centres undefined)	Pf growth 96h 2.6µM, Pf growth 48h 3.7µM
O=C1c2ccccc2C(=O)N1/N=C/c1ccc(O)c(O)c1O	Pf growth 48h inconclusive, Cycloheximide cs 24, Shiga toxin inh 55, Sm TGR inh 50µM
NC(=O)N/N=C/c1ccc2cccc(OCc3ccccc3)c2n1	none
CC(CCc1ccco1)NC(=O)Nc1cccc(F)c1 (centres undefined)	Pf growth 96h inconclusive, Cycloheximide cs 20.5
CCCCc1nc2cc(C(=O)NC(C)c3cnn(C)c3)ccc2o1 (centres undefined)	Cycloheximide cs 34, Shiga toxin inh 66
COc1ccc2nc(-c3ccccc3)cc(C(=O)OCC(=O)N3CCCCC3)c2c1	Pf growth 96h inconclusive, Pf growth 48h 12µM (no result: NS1 inh, Cycloheximide cs, Shiga toxin inh)
O=S1(=O)NC2c3ccccc3CC2O1 (centres undefined)	Sm TGR inh 25µM
O=S(=O)(Nc1cc(S(=O)(=O)N2CCOCC2)ccc1O)c1ccc2c(c1)OCCCO2	none (no result: NS1 inh, Cycloheximide cs, Shiga toxin inh)
COc1cccc(NC(=O)Cc2nnc(SCC(=O)NC3CCCC3)n2C)c1	none
Cc1cc(=O)[nH]c(/N=C(\N)Nc2ccc(Cl)cc2)n1	none (no result: Pf growth 96h, Pf growth 48h, Cycloheximide cs, Shiga toxin inh, Sm TGR inh)
O=C1c2ccccc2C(=O)c2c1ncn2-c1ccccc1	Pf growth 48h 4.65µM
COc1ccc(-n2c(C)cc(C(=O)Cn3c(NCCO)nc4ccccc43)c2C)cc1	Pf growth 96h 10.4µM
C=C1CCN(C(CC(C)C)C(=O)O)S(=O)(=O)c2ccccc21 (centres undefined)	none (no result: NS1 inh, Pf growth 96h, Pf growth 48h, Sm TGR inh)
Cc1cccc(-n2cnc3c(sc4nc(N5CCOCC5)c5c(c43)CCCC5)c2=O)c1	Pf growth 96h inconclusive, Pf growth 48h 2.08µM
CC1CCCN(CCCNC(=O)C2CC(=O)N(CCc3ccccc3)C2)C1 (centres undefined)	Pf growth 96h 15µM
COC/C=C/C1=CC2=CC(=O)C(C)(OC(=O)c3cnc4ccccc4n3)C(=O)C2=CN1c1ccc(CO)cc1 (centres undefined)	Sm TGR inh 45µM
CC(C)(C)n1nc2c(c1NC(=O)COc1ccc(Cl)cc1)CSC2	Pf growth 96h 4.7µM, Pf growth 48h inconclusive
Cc1nc2cc(-c3ccsc3-n3c(C)ccc3C)[nH]n2c(=O)c1Cl	Pf growth 96h 15µM (no result: Pf growth 48h)
OCC1OC([S-])[C@H](O)C(O)C1O.[Au+] (some centres undefined)	Pf growth 96h 4.8µM (no result: NS1 inh, Cycloheximide cs, Shiga toxin inh, Sm TGR inh)
CCOC(=O)c1c(-c2ccccc2)csc1NC(=O)c1cc(-c2ccc(Cl)cc2)on1	none (no result: NS1 inh, Pf growth 96h, Pf growth 48h, Cycloheximide cs, Shiga toxin inh)
CCOC(=O)N1CCN(C(=O)c2cc(S(=O)(=O)N3CCc4ccccc43)ccc2OC)CC1	Pf growth 96h inconclusive, Pf growth 48h inconclusive (no result: NS1 inh, Cycloheximide cs, Shiga toxin inh)
COCCC(=O)N1CCC(Oc2ccc(C(=O)NC3CCOC(C)(C)C3)cc2)CC1 (centres undefined)	Pf growth 96h inconclusive
Cc1cc(OCc2cc(C(=O)N3CCCCCC3)no2)cc(C)c1Cl	Pf growth 96h inconclusive, Cycloheximide cs 61, Shiga toxin inh 128
CCS(=O)(=O)N1CCN(c2ccc(C(=O)NC3C4CC5CC(C4)CC3C5)cc2[N+](=O)[O-])CC1 (centres undefined)	Pf growth 96h inconclusive, Pf growth 48h 12µM
Brc1cccc(C2Nc3cccc4cccc(c34)N2)c1	Pf growth 96h inconclusive, Pf growth 48h inconclusive, Sm TGR inh 11.2µM
CC(CCc1nc2ccccc2s1)(c1ccc(O)cc1)c1ccc(O)cc1	none (no result: Pf growth 96h, Pf growth 48h, Cycloheximide cs, Shiga toxin inh, Sm TGR inh)
COc1ccc(OCc2n[nH]c(=S)n2-c2ccc(C)cc2)cc1	none
CC1CCN(S(=O)(=O)c2ccc3c(c2)N(CC(=O)NCCCN2C(C)CCCC2C)C(=O)CO3)CC1 (centres undefined)	none
COc1ccc(NCc2cccn2-c2nnc(N3CCCCCC3)s2)cc1	none (no result: NS1 inh, Pf growth 96h, Pf growth 48h, Cycloheximide cs, Shiga toxin inh)
COc1cc(/C=N/NC(=O)c2cccnc2)ccc1OS(=O)(=O)c1ccc(C)cc1	none
CCO[C@@H]1OC(C(=O)N2CCN(Cc3ccc4c(c3)OCO4)CC2)=C[C@H](c2cn(C(C)=O)c3ccccc23)[C@H]1CCCO	Pf growth 96h 4.1µM, Pf growth 48h 1.3µM
CSc1ccc(CCNC(=O)c2cc(-c3ccccc3)c(N3CCOCC3)s2)cc1	Pf growth 48h inconclusive
CC1=C(C(=O)OC2CCCCCC2)C(c2ccc(Cl)cc2Cl)CC(=O)N1 (centres undefined)	none (no result: NS1 inh, Pf growth 96h, Pf growth 48h, Cycloheximide cs, Shiga toxin inh)
CC(C)(C)OC(=O)NCCCCCNC(=O)c1[nH]cnc1C(=O)N[C@@H](Cc1ccccc1)C(=O)OCc1ccccc1	Pf growth 96h 12µM, Pf growth 48h 8.3µM
Cc1cc([N+](=O)[O-])nn1CCC(=O)Nc1nccs1	none
CCOC(=O)c1ccc(NC(=O)CSC(=S)N2CCOCC2)cc1	Pf growth 48h inconclusive (no result: NS1 inh)
CN1c2ccccc2C2(C)CCCC3=Cc4cccc([N+](=O)[O-])c4OC312 (centres undefined)	Pf growth 96h inconclusive, Pf growth 48h inconclusive
O=C(CC(Nc1ccccc1)c1ccccc1)C1CC1 (centres undefined)	none
Cc1cc(C)nc(NC(=O)c2ccc(Br)cc2)n1	none (no result: Pf growth 48h)
O=c1[nH]c2cc3c(cc2cc1C(c1nnnn1CC1CCCO1)N1CCCCCC1)OCCO3 (centres undefined)	Sm TGR inh 32µM (no result: Pf growth 96h)
COc1cc(OC)cc(C(=O)OC(C)C(=O)NC2CCCc3ccccc32)c1 (centres undefined)	Pf growth 48h inconclusive (no result: NS1 inh, Cycloheximide cs, Shiga toxin inh)
